“And” between values parts separate entries of the source, which are not always exact repeats. Equal values may be shown once. Some structures have more than one record in an assay (separate samples or runs), and their calls can disagree. The source made the active and inactive calls. The calls were made as follows: active = hit-call score of the fitted dose curve at least 0.9, where 1 is the maximum; inactive = score below 0.9.
Columns and labels:
[1] = BSK_3C_SRB: Viability Assessment in the BioMAP Diversity Plus: 3C Assay (AID 2283023); settings: primary human endothelial cells (HUVEC);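 also: fitted both ways against DMSO so a hit may be signal rise or drop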
How it was run: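 Primary human umbilical vein endothelial cells in the 3C system were read 24 h after compound dosing. Total protein was stained with 0.1% sulforhodamine B after 10% TCA fixation and read at 560 nm, with bidirectional fitting against DMSO as baseline.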

[2] = read-out: Matrix Metallopeptidase 1 (MMP1), MMP1 (gene 4312); assay: BSK_BE3C_MMP1: BioMAP Diversity Plus: BE3C Assay for Matrix Metallopeptidase 1 (MMP1) Biomarker Activity (AID 2283024); settings: primary human bronchial epithelial cells; actives raise or lower the signal
How it was run: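 ELISA measurement of MMP-1 after 24 h compound exposure of primary human bronchial epithelial cells. Changes in either direction fitted relative to DMSO; parallel SRB staining checked overt cytotoxicity.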

[3] = BSK_3C_Vis: BioMAP Diversity Plus: 3C Assay for Morphology Visualization (AID 2283025); settings: primary human endothelial cells (HUVEC);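 also: fitted both ways so gain or loss versus DMSO counts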;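 as to AC50: light microscopy image of cell morphology used as background control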
How it was run: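 Light-microscopy visualization of HUVEC cultures at 24 h post-treatment, with DMSO as baseline for bidirectional fitting.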

[4] = read-out: Pselectin, SELP (gene 6403); assay: BSK_4H_Pselectin: BioMAP Diversity Plus: 4H Assay for Pselectin Biomarker Activity (AID 2283026); settings: primary human endothelial cells (HUVEC); actives raise or lower the signal
How it was run: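 ELISA of surface P-selectin on HUVEC, 24 h after dosing, with parallel SRB staining (0.1% after 10% TCA fixation, 560 nm) for overt cytotoxicity. Activity fitted in both directions relative to DMSO.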

[5] = BSK_4H_SRB: Viability Assessment in the BioMAP Diversity Plus: 4H Assay (AID 2283027); settings: primary human endothelial cells (HUVEC);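 also: cells exposed to compound for 24 h before staining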;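 as to AC50: curves fitted both ways versus DMSO so AC50 may be loss or gain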
How it was run: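 Cytotoxicity read-out in primary human endothelial cells: after 24 h compound exposure, cells were TCA-fixed (10%), stained with 0.1% SRB and absorbance taken at 560 nm. Values fitted in both directions relative to DMSO.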

[6] = BSK_BE3C_SRB: Viability Assessment in the BioMAP Diversity Plus: BE3C Assay (AID 2283028); settings: primary human bronchial epithelial cells;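 as to AC50: fitted both ways so AC50 may mark signal gain or loss versus DMSO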
How it was run: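 Human primary bronchial epithelial cells were exposed to test chemicals for 24 h. Total protein in parallel cultures was then measured by staining with 0.1% sulforhodamine B after 10% TCA fixation, with absorbance read at 560 nm. Activity was fitted bidirectionally against DMSO.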

[7] = read-out: Thrombomodulin, THBD (gene 7056); assay: BSK_3C_Thrombomodulin: BioMAP Diversity Plus: 3C Assay for Thrombomodulin Biomarker Activity (AID 2283029); settings: primary human endothelial cells (HUVEC); actives raise or lower the signal
How it was run: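 ELISA measurement of thrombomodulin on HUVEC surface 24 h after chemical dosing; activity fitted in both directions relative to DMSO vehicle.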

[8] = read-out: Urokinase-type plasminogen activator receptor (uPAR), PLAUR (gene 5329); assay: BSK_4H_uPAR: BioMAP Diversity Plus: 4H Assay for Urokinase-type plasminogen activator receptor (uPAR) Biomarker Activity (AID 2283030); settings: primary human endothelial cells (HUVEC); actives raise or lower the signal
How it was run: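 Primary human umbilical vein endothelial cells were exposed to chemical for 24 h before cell-surface uPAR was quantified by ELISA. Activity was fitted bidirectionally against the DMSO negative control baseline.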

[9] = read-out: Vascular endothelial growth factor receptor 2 (Homo sapiens) (UniProt P35968); assay: BSK_4H_VEGFRII: BioMAP Diversity Plus: 4H Assay for Vascular endothelial growth factor receptor 2 (VEGFR2) Biomarker Activity (AID 2283031); settings: primary human endothelial cells (HUVEC); actives raise or lower the signal
How it was run: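 Primary human umbilical vein endothelial cells in the BioMAP 4H system were dosed with test chemical, and 24 h later VEGFRII was measured by ELISA. Activity was fitted bidirectionally against DMSO as negative control and baseline.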

[10] = read-out: Human Leukocyte Antigen - DR isotype (HLADR), HLA-DRA (gene 3122); assay: BSK_BE3C_HLADR: BioMAP Diversity Plus: BE3C Assay for Human Leukocyte Antigen - DR isotype (HLADR) Biomarker Activity (AID 2283032); settings: primary human bronchial epithelial cells; actives raise or lower the signal
How it was run: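 Cell-surface HLA-DR ELISA readout at 24 h after dosing in the BE3C primary human lung bronchial epithelial system; gain or loss of signal against DMSO, with parallel sulforhodamine B staining of total protein for overt cytotoxicity.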

Measured: AC50

C=CC(=C)CC/C=C(\C)CCC=C(C)C
active: [2] 0.00695 µM
inactive: all other assays above

O=C(c1ccccc1)c1ccccc1
not listed: [5] | [9]
inactive: all other assays above

O=C(NCc1ncc(C(F)(F)F)cc1Cl)c1c(Cl)cccc1Cl
not listed: [9]
inactive: all other assays above

CS(=O)(=O)c1ccc([C@@H](CC2CCCC2)C(=O)Nc2cnccn2)cc1Cl
active: [1] 30.3 µM | [2] 9.05 µM | [5] 19.2 µM | [8] 22.7 µM
not listed: [9]
inactive: all other assays above

O=C(O)CCC(F)(F)C(F)(F)C(F)(F)C(F)(F)C(F)(F)F
not listed: [3]
inactive: all other assays above

OCC(F)(F)C(F)(F)C(F)(F)C(F)(F)C(F)(F)C(F)(F)C(F)(F)C(F)(F)C(F)(F)C(F)(F)C(F)(F)F
active: [1] 271 nM and 201 nM | [4] 0.275 µM | [7] 0.423 µM | [10] 251 nM and 154 nM
inactive: [2] | [4] | [5] | [6] | [7] | [8]

Cc1ccc(N=Nc2c(O)ccc3ccccc23)c(C)c1
active: [3] 19.9 µM | [10] 10 µM
not listed: [9]
inactive: all other assays above

O=C(O)C(F)(F)OC(F)(F)C(F)(F)OC(F)(F)C(F)(F)OC(F)(F)C(F)(F)C(F)(F)C(F)(F)F
active: [1] 26.1 µM and 24 µM | [2] 5.81 µM and 5.41 µM | [4] 48.1 µM and 54.2 µM | [5] 47.9 µM and 52.7 µM | [6] 7.88 µM and 7.84 µM | [7] 52 µM | [8] 43.5 µM and 43.6 µM | [10] 3.73 µM and 3.7 µM
inactive: [7]

CCOC(=O)CN[C@@H](C(=O)N1CC[C@H]1C(=O)NCc1ccc(/C(N)=N/O)cc1)C1CCCCC1
not listed: [9]
inactive: all other assays above

NC(=NCCCCCCN=C(N)/N=C(\N)Nc1ccc(Cl)cc1)/N=C(\N)Nc1ccc(Cl)cc1
active: [1] 4.85 µM | [2] 3.14 µM | [4] 4.81 µM | [5] 4.85 µM | [6] 4.74 µM | [7] 6.15 µM | [8] 4.47 µM | [10] 3.83 µM

COC1=CC(=O)C[C@@H](C)[C@]12Oc1c(Cl)c(OC)cc(OC)c1C2=O
not listed: [3] | [9]
inactive: all other assays above

Oc1ccc(Cc2ccccc2O)cc1
not listed: [3]
inactive: all other assays above

O=C(CC(=O)C(F)(F)C(F)(F)C(F)(F)F)c1cccs1
inactive: [7]
active: [1] 24.1 µM and 43.7 µM | [2] 43.6 µM and 45.2 µM | [4] 19.1 µM and 20.2 µM | [5] 34.4 µM and 44.3 µM | [6] 30 µM and 37.9 µM | [8] 49.1 µM and 54.8 µM | [10] 20.4 µM and 23.8 µM

CCCCCc1ccc(O)cc1
active: [1] 14.5 µM | [2] 30.2 µM | [3] 12.1 µM | [4] 13.3 µM | [5] 15.8 µM | [6] 26 µM | [7] 11.7 µM | [8] 20 µM | [10] 27.2 µM

From PubChem BioAssay (EPA / NIEHS)
